This is an account of results in PubChem BioAssay (Tox21).

Assay [1] deals with Thyrotropin receptor (Homo sapiens) (UniProt P16473). The assay is described as follows: qHTS assay to identify small molecule agonists of the thyroid stimulating hormone receptor (TSHR) signaling pathway (AID 1224843; calls by dose curve; note: nearly all actives have a fitted effect of over 45% in size). Summed up: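 Agonist-mode screen: TSHR HEK293 cells received test chemicals for half an hour at room temperature, then HTRF cAMP detection reagents for one hour prior to fluorescence measurement. Each chemical ran as a 15-concentration series, triplicated.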
Sequence of Thyrotropin receptor (Homo sapiens) (P16473 whole entry, looked up): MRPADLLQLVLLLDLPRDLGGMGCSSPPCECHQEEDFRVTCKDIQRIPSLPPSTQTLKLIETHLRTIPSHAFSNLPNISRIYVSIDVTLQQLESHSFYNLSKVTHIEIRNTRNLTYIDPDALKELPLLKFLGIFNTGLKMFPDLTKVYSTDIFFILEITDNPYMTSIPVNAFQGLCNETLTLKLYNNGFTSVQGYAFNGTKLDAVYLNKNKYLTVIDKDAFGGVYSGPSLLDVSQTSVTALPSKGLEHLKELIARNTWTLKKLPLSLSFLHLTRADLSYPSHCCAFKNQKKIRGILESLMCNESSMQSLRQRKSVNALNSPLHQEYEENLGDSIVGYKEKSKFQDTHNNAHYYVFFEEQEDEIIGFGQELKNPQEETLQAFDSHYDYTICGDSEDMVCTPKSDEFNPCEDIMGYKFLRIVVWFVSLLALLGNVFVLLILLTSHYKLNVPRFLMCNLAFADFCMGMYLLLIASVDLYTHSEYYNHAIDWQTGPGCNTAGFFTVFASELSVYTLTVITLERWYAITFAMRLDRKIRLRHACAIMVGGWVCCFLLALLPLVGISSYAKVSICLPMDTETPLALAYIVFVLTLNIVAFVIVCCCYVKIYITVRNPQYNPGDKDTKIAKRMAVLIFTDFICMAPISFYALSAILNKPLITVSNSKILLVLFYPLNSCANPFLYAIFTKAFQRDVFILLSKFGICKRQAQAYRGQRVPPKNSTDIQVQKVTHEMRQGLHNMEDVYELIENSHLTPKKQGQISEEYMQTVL

Assay [2] in a line: qHTS assay to identify small molecule agonists of the hypoxia (HIF-1) signaling pathway - cell viability counter screen (AID 1224844; calls by dose curve; note: nearly all actives have a fitted effect of over 50% in size). Summed up: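 HRE-bla ME-180; 0.5% dFBS; cpd 17 h, 37C, 5% CO2; CellTiter-Glo lum., 30 min RT, post-FRET read, same wells.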
A general note: Quantitative high-throughput screening tests each substance at several concentrations.

A short description of assay [3]: qHTS assay to identify small molecule agonists of H2AX (AID 1224845; active = well fitted activation curve with a large enough effect in the signal ratio in the repeat runs, not every such curve was filed as active; the % refers to the signal ratio). Summed up:
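Wild-type CHO-K1 cells, plated overnight, exposed 3hr at 37C to 15 concentrations (0.76% DMSO final). Lysed, then HTRF anti-pH2AX (S139) cryptate and anti-H2AX-d2 antibodies, 24 hr room temperature; 665/620 nm emission read.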

Assay [4] can be described thus: qHTS assay to identify small molecule agonists of the hypoxia (HIF-1) signaling pathway (AID 1224846; active = well fitted activation curve with a large enough effect in the signal ratio in the repeat runs, not every such curve was filed as active; the % refers to the signal ratio). Summed up: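 Reporter induction in HRE-bla ME-180 cells is taken as agonism: cells sit 5 hrs after plating, receive compounds or DMSO only, incubate 17 hrs at 37C under 5% CO2, and are loaded with CCF4-AM for beta-lactamase FRET measurement.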
A short description of assay [5]: qHTS assay to identify small molecule agonists of H2AX - cell viability counter screen (AID 1224847; calls by dose curve; note: top concentration of the series differs between compounds; nearly all actives have a fitted effect of over 30% in size). The method in brief:
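Compounds tested at 15 concentrations were incubated 3 hr at 37C with wild-type CHO-K1 cells; cellular ATP-based luminescence (CellTiter-Glo) indicated viability.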

Assay [6] can be described thus: qHTS assay to identify small molecule antagonists of the estrogen related receptor (ERR) signaling pathway from Tox21 library (AID 1224848). Note: nearly all actives have a fitted effect of over 50% in size. Note: potency is the fitted concentration of half-maximal effect. Summed up:
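Quantitative high-throughput format: ERR reporter cells (2,000/well) pre-incubated 6 h, treated 18 h at 37 C with compounds in DMSO alongside positive and negative controls, then read by ONE-Glo luminescence.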

A short description of assay [7]: qHTS assay to identify small molecule agonists of the estrogen related receptor (ERR) signaling pathway from Tox21 library (AID 1224849; calls by dose curve; note: nearly all actives have a fitted effect of over 15% in size). Particulars: ERR reporter cell line, ONE-Glo luciferase, 18 h; at 92.4 µM (top of the series) unless noted. Summed up: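 Tox21 compounds tested for ERR agonism in an NTP reporter cell line: 18 h treatment at 37 C, then ONE-Glo luminescence.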

Assay [8] can be described thus: qHTS RealTime-Glo MT Cell Viability Assay in HepG2 cells - 24 hour (AID 1224867). Note: nearly all actives have a fitted effect of over 50% in size. Summed up: (§1)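 Viability was tracked continuously by NanoLuc luminescence from prosubstrate reduced by living HepG2 cells, at successive time points over 40 h of compound exposure. Cells with reagent were preincubated 5 h at 37 °C before compound addition.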
Assay [9] in a line: qHTS RealTime-Glo MT Cell Viability Assay in HEK293 cells - 32 hour (AID 1224868). Note: nearly all actives have a fitted effect of over 50% in size. Note: potency is the fitted concentration of half-maximal effect. The method in brief: (§2)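 Viability tracked continuously by luminescence as live cells reduce a prosubstrate for NanoLuc; HEK293 cells preincubated 5 h, compound-treated at 37 C, and read at 0, 8, 16, 24, 32 and 40 h.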
Assay [10] can be described thus: A CellTox Green Cytotoxicity Assay to monitor cytotoxicity in HEK293 cells - 0 hour (AID 1224869). Note: nearly all actives have a fitted effect of over 50% in size. Summed up: (§3)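 Tox21 screen in HEK293: membrane-impermeant cyanine dye fluoresces on binding dead-cell DNA; compound pinned 5 h post-seeding, plates held at 37 C, signal read repeatedly through 40 h.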
Assay [11] can be described thus: qHTS RealTime-Glo MT Cell Viability Assay in HepG2 cells - 40 hour (AID 1224870). Note: nearly all actives have a fitted effect of over 50% in size. Summed up: (§4)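 HepG2 cells (600/well) mixed with RealTime-Glo MT reagent, settled 5 h at 37 C/5% CO2 before compound addition. Nonlytic NanoLuc luminescence from viable-cell prosubstrate reduction read repeatedly during 40 h treatment at 37 C.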
Assay [12] is described as follows: A CellTox Green Cytotoxicity Assay to monitor cytotoxicity in HEK293 cells - 40 hour (AID 1224871). Note: nearly all actives have a fitted effect of over 45% in size. The method in brief: as §3
A short description of assay [13]: qHTS RealTime-Glo MT Cell Viability Assay in HEK293 cells - 16 hour (AID 1224872). Summed up: as §2
A short description of assay [14]: qHTS RealTime-Glo MT Cell Viability Assay in HepG2 cells - 8 hour (AID 1224873). Note: nearly all actives have a fitted effect of over 55% in size. The method in brief:
as §4

The nature of assay [15]: qHTS RealTime-Glo MT Cell Viability Assay in HEK293 cells - 40 hour (AID 1224874). Note: nearly all actives have a fitted effect of over 50% in size. Note: potency is the fitted concentration of half-maximal effect. Particulars: RealTime-Glo luminescence; max response: hits give low values. Summed up:
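HEK293 + NanoLuc + prosubstrate, 600 cells/well; 5 h, 37 C/5% CO2; compound 23 nL in DMSO by pintool; 37 C; luminescence read at 0, 8, 16, 24, 32 and 40 h time points.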

Assay [16] can be described thus: A CellTox Green Cytotoxicity Assay to monitor cytotoxicity in HEK293 cells - 24 hour (AID 1224875). Note: nearly all actives have a fitted effect of over 45% in size. The method in brief: as §3
Assay [17] is described as follows: A CellTox Green Cytotoxicity Assay to monitor cytotoxicity in HepG2 cells - 16 hour (AID 1224876). Note: nearly all actives have a fitted effect of over 45% in size. Summed up:
(§5)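 Measurements at 0, 8, 16, 24, 32 and 40 h of treatment captured CellTox Green fluorescence in HepG2 cells that had been co-plated with reagent and preincubated 5 h at 37 C/5% CO2.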

The nature of assay [18]: qHTS RealTime-Glo MT Cell Viability Assay in HepG2 cells - 32 hour (AID 1224877). Note: nearly all actives have a fitted effect of over 55% in size. Summed up: as §1
A short description of assay [19]: A CellTox Green Cytotoxicity Assay to monitor cytotoxicity in HepG2 cells - 24 hour (AID 1224878). Note: nearly all actives have a fitted effect of over 45% in size. The method in brief:
as §5

Assay [20] can be described thus: A CellTox Green Cytotoxicity Assay to monitor cytotoxicity in HepG2 cells - 40 hour (AID 1224879). Note: nearly all actives have a fitted effect of over 40% in size. Summed up:
as §5

A number with no mark means an inactive call. Inconclusive results are not listed. Activity calls are given as the source filed them. Unless noted, calls come from the whole dose curve; as a rule, active = well fitted curve in the direction sought with a large enough effect in the repeat runs; inconclusive = weak or mixed curves; inactive = no such curve, though single readings can be large; an effect the other way counts as inactive or inconclusive.
% is set by controls: 0 for no effect and ±100 for the full control effect.

As for `C[C@]12C(=O)OC(=O)[C@H]1[C@H]1C=C[C@@H]2C1`, the Potency result in assay [1], in assay [2], in assay [3], in [5], in [6] and in assay [8] was “inactive” in each case. The Potency result in [9], in assay [10], in [11], in assay [12], in assay [13] and in assay [16] was “inactive” each time. In addition, the Potency result in assay [17], in assay [18], in assay [19] and in assay [20] was “inactive” in each case. Also, the call in assay [4] and in assay [14] was inactive. Besides, the activity change, positive = activation in assay [7] was 0.566%. In addition, the max response in assay [15] is 10.7%.
As for `Cc1ncc(CO)c(CN)c1O`, the Potency entry in [1], in assay [2], in assay [3], in [5], in assay [6] and in assay [8] was “inactive” throughout. The Potency result in assay [9], in assay [10], in assay [11], in assay [12], in [13] and in [16] was “inactive” each time. In addition, the Potency entry in assay [17], in [18], in assay [19] and in assay [20] was “inactive” each time. Also, in assay [4], the result was inactive. Also, in [7], the activity change, positive = activation is 4.27% [at 42.5 µM]. Besides, the max response in assay [15] is 4.15%.
Regarding `CC[C@H]1CC[C@H](NCc2cc3c(cc2OC)[C@H]2C[C@H]2C(=O)N3C)[C@H](c2ccccc2)N1`, the Potency result in [1], in assay [2], in [3], in assay [5], in assay [8] and in [10] was “inactive” throughout. The Potency entry in assay [11], in [12], in assay [16], in [17] and in [18] was “inactive” in each case. Besides, the outcome in [4] and in [14] was inactive. The values for the Potency in assay [6], in [9] and in assay [15] were 27.3 µM (active), 19.5 µM (active) and 21.9 µM (active), respectively. Further, the activity change, positive = activation in assay [7] was -40.9%.
In the case of `CCCCC1CCC(=O)O1` (centres undefined), the Potency result in assay [1], in [2], in [3], in assay [5], in [6] and in [8] was “inactive” each time. The Potency entry in assay [9], in assay [10], in assay [11], in assay [12], in assay [13] and in [16] was “inactive” in each case. Moreover, the Potency result in assay [17], in assay [18], in assay [19] and in assay [20] was “inactive” each time. Further, the call in assay [4] and in assay [14] was inactive. Also, the activity change, positive = activation in [7] was -0.824%. Further, the max response in assay [15] was -3.25%.
For `N#CSCC(=O)O`, the Potency entry in assay [1], in assay [2], in [3], in assay [5], in assay [6] and in assay [8] was “inactive” in each case. Further, the Potency entry in assay [9], in assay [10], in assay [11], in [12], in assay [13] and in assay [16] was “inactive” in each case. Further, the Potency entry in assay [17], in assay [18], in assay [19] and in assay [20] was “inactive” throughout. For the same molecule, the result in assay [4] and in assay [14] was inactive. The activity change, positive = activation in assay [7] is 4.98% [at 42.5 µM]. In addition, in assay [15], the max response was 0.0274%.
Take `Cc1ccc([N+](=O)[O-])cc1Cl`: the Potency entry in assay [1], in [2], in [3], in assay [5], in [6] and in assay [8] was “inactive” throughout. Besides, the Potency result in assay [9], in assay [10], in [11], in assay [12], in [13] and in assay [16] was “inactive” each time. The Potency entry in assay [17], in assay [18] and in [20] was “inactive” each time. Further, the molecule was classed as inactive in assay [4] and in assay [14]. For the same molecule, the activity change, positive = activation in assay [7] was 14.6% (active). In addition, the max response in assay [15] was 0.878%.
For `COC(=O)/C=C(/C)N`, the Potency entry in [1], in [2], in [3], in assay [5], in assay [6] and in assay [8] was “inactive” in each case. The Potency result in [9], in assay [10], in assay [11], in assay [12], in assay [13] and in assay [16] was “inactive” in each case. Moreover, the Potency entry in [17], in [18] and in [20] was “inactive” each time. The molecule was called inactive in assay [4] and in assay [14]. In addition, the activity change, positive = activation in assay [7] is 7.53% [at 42.5 µM]. The max response in assay [15] was 5.09%.
In the case of `O=C(CCCl)NCc1ccccc1`, the Potency result in assay [1], in assay [2], in assay [3], in [5], in [6] and in assay [8] was “inactive” each time. For the same molecule, the Potency result in [9], in [10], in assay [11], in [12], in [13] and in [16] was “inactive” each time. For the same molecule, the Potency result in assay [17], in assay [18], in assay [19] and in assay [20] was “inactive” throughout. Further, the molecule was called inactive in assay [4] and in assay [14]. The activity change, positive = activation in assay [7] was 5.97% [at 42.5 µM]. Further, the max response in assay [15] was -3.01%.
On to `CC(C)(C)c1cccc(O)c1`, for which the Potency entry in [1], in assay [2], in [3], in assay [5], in assay [6] and in assay [8] was “inactive” in each case. The Potency result in [9], in assay [10], in assay [11], in [12], in assay [13] and in [16] was “inactive” throughout. Moreover, the Potency entry in [17] and in assay [18] was “inactive” throughout. In addition, in [4], the result was inactive. For the same molecule, in [7], the activity change, positive = activation is 1.25%. Besides, the max response in assay [15] is -6.86%.
Consider `O=S(=O)(O)C(F)(F)F`, for which the Potency entry in assay [1], in [2], in assay [3], in assay [5], in assay [6] and in assay [8] was “inactive” throughout. For the same molecule, the Potency entry in assay [9], in assay [10], in assay [11], in assay [12], in [13] and in assay [16] was “inactive” in each case. Further, the Potency result in [17], in [18], in assay [19] and in assay [20] was “inactive” throughout. In addition, the outcome in [4] was inactive. Moreover, the activity change, positive = activation in [7] was 4.04%. For the same molecule, the max response in [15] was 7.92%.
Regarding `CC(C)S`, the Potency entry in [1], in assay [2], in assay [3], in assay [5], in [6] and in [8] was “inactive” in each case. For the same molecule, the Potency result in assay [9], in assay [10], in [11], in [12], in assay [13] and in [16] was “inactive” throughout. Also, the Potency result in [17], in [18], in [19] and in [20] was “inactive” each time. In addition, the call in [4] and in assay [14] was inactive. The activity change, positive = activation in assay [7] is 3.07%. Moreover, the max response in assay [15] was 0.674%.
Regarding `Cc1ccc(C)c(N)c1`, the Potency entry in [1], in assay [2], in assay [3], in assay [5], in assay [6] and in [8] was “inactive” in each case. For the same molecule, the Potency entry in assay [9], in assay [10], in assay [11], in [12], in assay [13] and in [16] was “inactive” each time. Moreover, the Potency result in [17], in assay [18], in assay [19] and in assay [20] was “inactive” in each case. For the same molecule, the molecule was called inactive in assay [4]. Also, the activity change, positive = activation in assay [7] is 2.8%. Moreover, the max response in assay [15] is 4.84%.
